Laboratory results reported in PubChem BioAssay (NCI).
Several values for one entry are separate records, joined by “and”; a condition that tells them apart may be missing. Identical values can stand only once. Compounds without any hit were thinned out: in the full panel of roughly 83,000, 20% have a hit.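 96-well plates, one dose, 48 hours. Percent growth reported; active if below 10.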 Unmarked numbers belong to inactive results. Activity calls are given as the source filed them.

Test system: MDA-MB-468 breast
Test: NCI-60 one-dose screen, 48 h (100 = growth as untreated, 0 = no growth, -100 = all killed)
Conditions: 10 µM unless noted

| SMILES | growth |
| --- | --- |
| COc1ccc(/C=C2\CN(C(=O)C(Cl)Cl)C/C(=C\c3ccc(OC)c(OC)c3)C2=O)cc1OC | -14.2% (active) |
| CC(C)(C)n1cc(-c2ccnc(NCCCNS(=O)(=O)c3ccc(C(F)(F)F)cc3)c2)c(-c2cccc(F)c2)n1 | 98.6% |
| COc1cccc(C(=O)NNc2nc(N3CCOCC3)nc(N3CCN(C(c4ccccc4)c4ccccc4)CC3)n2)c1 | 61.7% |
| COC(=O)c1cc2c3c(cc(O)c2[nH]1)N(C(=O)C1Cc2cc(OC)c(OC)c(OC)c2N1)CC3CCl (stereo unspecified) | -41.8% (active) |
| C(=C(\C1=NCCN1)n1ccc2ccccc21)/c1ccccc1 | 96.5% |
| C#C[C@]1(O)CC[C@H]2[C@@H]3CC=C4c5nc(N)sc5CC[C@]4(C)[C@H]3CC[C@@]21C | 34% |
| C[C@@H]1C(=O)N(C[C@H](Cc2ccccc2)N(Cc2ccccc2)Cc2ccccc2)[C@]1(Cc1ccccc1)C(=O)OC(C)(C)C | 10.7% |
| CCOc1nc(-c2ccccc2)cc2c(O)c(C(=O)N/N=C/c3ccccc3)[nH]c(=O)c12 | 105% |
| CC(C)(C)n1cc(-c2ccnc(NCCNS(=O)(=O)c3ccc(C(F)(F)F)cc3)c2)c(-c2ccccc2)n1 | 89.1% |
| O=C1/C(=C/C=C/c2ccco2)SC(=S)N1Cc1ccccc1 | 58.5% |
| CCCCCCCCCN(CCCCCCCCC)C(C)C(=O)c1ccc2cc(Br)c3ccccc3c2c1 (stereo unspecified) | 99.2% |
| O=C1CSC(c2cn(-c3ccccc3)nc2-c2ccc(Cl)cc2)N1c1ccccc1 (stereo unspecified) | 104% |
| COc1ccc(C2C3=C(COC3=O)N(CCO)c3cc4c(cc32)OCCO4)cc1OC (stereo unspecified) | -32.1% (active) |
| CC1CC(=O)OC(C)C1 (stereo unspecified) | 99.6% |
| c1c2c(cc3c1OCO3)Cc1cc3c(cc1Cc1cc4c(cc1C2)OCO4)OCO3 | 106% |
| COc1ccc(/C=C(/C)c2ccc3ccc(OC)cc3[o+]2)c(O)c1 | 67.7% |
| Cc1ccc2ccccc2c1C[n+]1ccccc1 | 50.5% |
| CCN(CC)CCN1C(=O)c2c(c(C)c3c(oc4ccc(O)cc43)c2C)C1=O | 47.5% |

| SMILES | growth |
| --- | --- |
| COc1cc(C2C=C(c3ccc(Cl)c(Cl)c3)N=C3SC(C)=CN32)cc(OC)c1OC (stereo unspecified) | 62.5% |
| O=C(Nc1cccc(Cl)c1)c1cc2ccccc2cc1O | 55.4% and 17.8% |
| NNc1ccccc1C(=O)O | 102% |
| N#Cc1c(-c2ccc(Cl)cc2)nc(NN=Cc2cccc(O)c2)nc1N1CCOCC1 | 87.4% |
| N#Cc1ccc(-n2nnc3ccccc32)cc1C#N | 99.5% |
| CCN(CC)CCNc1ccc(C)c2sc3cc(C)ccc3c(=O)c12 | 66.5% |
| CCN1CCN(c2cc(C)nc(N(CCCNc3ccnc4cc(Cl)ccc34)Cc3cccs3)n2)CC1 | -26.4% (active) |
| Cc1[nH]c(C(=O)Nc2ccccc2OCc2cccc(C(=O)NCCN)c2)cc1Cl | 34.3% |
| COc1cc(C(=O)N/N=C/c2cc3cc(OCc4ccccc4)ccc3nc2OC)cc(OC)c1OC | 85.2% |
| O=C(/C=C/c1ccc(Cl)cc1)/C=C/c1cc2ccccc2[nH]c1=O | 55.9% |
| COc1cc2ncnc(Oc3ccc(NC(=O)Nc4ccc(C5(C#N)CCCC5)cc4)c4ccccc34)c2cc1OC | 38.2% |
| Oc1c(Cl)c2ccccc2c2ccccc12 | 112% |
| COC(=O)[C@]12CC[C@@H](C)[C@H](C)[C@@H]1C1=CC(=O)[C@@H]3[C@@]4(C)C[C@@H](OC(C)=O)[C@H](OC(C)=O)[C@@](C)(COC(C)=O)[C@@H]4C(=O)C[C@@]3(C)[C@]1(C)CC2 | 35.3% |
| CC(C)=CCC[C@](C)(O)[C@H]1CC[C@]2(C)[C@@H]1CC[C@@H]1[C@@]3(C)C/C(=C/c4ccc(Br)cc4)C(=O)C(C)(C)[C@@H]3CC[C@]12C | 83.7% |
| Cc1cc(C)cc(CCCCCCCCCCCCCCCCCC(=O)O)c1 | 106% |
| C=CCn1c(SCC(=O)Nc2ccc(C(=O)/C=C/c3ccc(Cl)cc3)cc2)nnc1-c1cc(OC)c(OC)c(OC)c1 | 79% |
| COc1ccc(/C=N\NC(=O)c2ccc3nc(-c4ccc(Br)cc4)[nH]c3c2)cc1 | 32.1% |
| COc1cc(/C=C2\SC(=O)NC2=O)ccc1OCC(=O)Nc1ccc(C(=O)/C=C/c2cc3ccccc3nc2Cl)cc1 | 61.4% |
